Data published in the supplement of paper PMC7380943.

Key:
[1] = system: CLZ3 (HCA2 human fibroblast dual HR-NHEJ reporter); assay: NHEJ repair efficiency (GFP+ cells) relative to control (log10 fold); higher = more non-homologous end joining; settings: 5 µM; doxycycline 0.5 ug/mL
[2] = system: CLZ3 (HCA2 human fibroblast dual HR-NHEJ reporter); assay: HR repair efficiency (tdTomato+ cells) relative to control (log10 fold); higher = more homologous recombination; settings: 5 µM; doxycycline 0.5 ug/mL
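For HR repair efficiency (tdTomato+ cells) relative to control in this document: compound given one day before doxycycline, which switches on I-SceI endonuclease expression to create double-strand breaks within the integrated reporter.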
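For NHEJ repair efficiency (GFP+ cells) relative to control in this document: compound given one day ahead of doxycycline, which switches on I-SceI endonuclease to cut the chromosomally integrated reporter and create DSBs.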

Structure (SMILES) | NHEJ repair efficiency (log10) [1] | HR repair efficiency (log10) [2]
O=C(O[C@@H]1Cc2c(O)cc(O)cc2O[C@@H]1c1ccc(O)c(O)c1)c1cc(O)c(O)c(O)c1 [Epicatechin Gallate] | -0.236 | -0.0859
O=C1CCC[C@@H]2[C@H]3CCC[N+]4([O-])CCC[C@@H](CN12)[C@@H]34 (some centres undefined) [Oxymatrine] | 0.0707 | -0.0643
Cc1c(S(=O)(=O)O)oc2c1C(=O)C(=O)c1c-2ccc2c1CCCC2(C)C [Tanshinone Iia Sodium Sulfonate] | 0.0248 | 0.126
C[C@H]1[C@H](C)CC[C@]2(C(=O)O)CC[C@]3(C)C(=CC[C@@H]4[C@@]5(C)CC[C@H](O)C(C)(C)[C@@H]5CC[C@]43C)[C@H]12 [Ursolic Acid] | 0.324 | -0.12
CC[C@H](C)[C@@H]1NC(=O)[C@@H]2CCCN2C(=O)[C@@H]2CCCN2C(=O)[C@@H]2CCCN2C(=O)[C@H](CC(C)C)NC(=O)CNC(=O)CNC(=O)[C@H](Cc2ccccc2)NC1=O [Heterophyllin B] | 0.0424 | 0.0454
CC1(C)CC[C@]2(C(=O)O)CC[C@]3(C)C(=CC[C@@H]4[C@@]5(C)CC[C@H](O)C(C)(C)[C@@H]5CC[C@]43C)[C@@H]2C1 [Oleanolic Acid] | 0.0316 | 0.133
CCCCCCCC/C=C\CCCCCCCC(=O)OCC(COC(=O)CCCCCCC/C=C\CCCCCCCC)OC(=O)CCCCCCC/C=C\CCCCCCCC [Glycerol Trioleate] | -0.000616 | 0.0182
Nc1ncnc2c1ncn2[C@@H]1O[C@H](CO)C[C@H]1O [Cordycepin] | 0.007 | -0.139
O=C(/C=C/c1ccc(O)c(O)c1)O[C@H]1[C@H](O)C[C@](O)(C(=O)O)C[C@H]1O [Cryptochlorogenic Acid] | 0.102 | 0.168
Cc1ccc(C(C)C)c(O)c1 [Thymol] | 0.108 | 0.0691
O=c1oc2c(O)c(O)cc3c(=O)oc4c(O)c(O)cc1c4c23 [Ellagic acid] | 0.0142 | -0.0224
OC[C@H]1OC(O)[C@H](O)[C@@H](O)[C@H]1O (stereo partly drawn) [D-Galactose] | 0.00385 | -0.0597
COc1cc(O)c2c(=O)c(O[C@@H]3O[C@H](CO)[C@@H](O)[C@H](O)[C@H]3O)c(-c3ccc(O[C@@H]4O[C@H](CO)[C@@H](O)[C@H](O)[C@H]4O)cc3)oc2c1 [Complanatoside] | -0.0413 | -0.0658
C=C(C)[C@@H]1CC[C@]2(C(=O)O)CC[C@]3(C)[C@H](CC[C@@H]4[C@@]5(C)CC[C@H](O[C@@H]6OC[C@H](O)[C@H](O)[C@H]6O[C@@H]6O[C@@H](C)[C@H](O)[C@@H](O)[C@H]6O)[C@@](C)(CO)[C@@H]5CC[C@]43C)[C@@H]12 [Anemoside A3] | 0.0688 | 0.0291
COc1ccc(C2OCC3C(c4cc(OC)c(OC)c(OC)c4)OCC23)cc1OC (centres undefined) [Magnolin] | -0.0599 | -0.00542
O=c1c(-c2ccc(O)cc2)coc2cc(O)cc(O)c12 [Genistein] | -0.0971 | -0.179
COc1cc2c(c(OC)c1OC)-c1c(cc(OC)c(OC)c1OC)C[C@H](C)[C@H](C)C2 [Schisandrin A] | -0.121 | -0.0756
O=C(/C=C/c1ccc(O)c(O)c1/C=C/c1ccc(O)c(O)c1)O[C@H](Cc1ccc(O)c(O)c1)C(=O)O [Salvianolic Acid A] | 0.0713 | 0.0119
COc1cc(OC)c2ccc(=O)oc2c1 [Citropten] | 0.137 | 0.0946
COc1cc(-c2oc3cc(O)cc(O)c3c(=O)c2O[C@@H]2O[C@H](CO)[C@@H](O)[C@H](O)[C@H]2O[C@@H]2O[C@@H](C)[C@H](O)[C@@H](O)[C@H]2O)ccc1O [Isorhamnetin-3-O-Nehesperidine] | -0.039 | -0.0649
COc1ccc(CCC(=O)c2c(O)cc(OC3OC(CO)C(O)C(O)C3OC3OC(C)C(O)C(O)C3O)cc2O)cc1O (centres undefined) [Neosperidin Dihydrochalcone] | -0.0639 | 0.0209
C[C@@H]1O[C@@H](O[C@H]2[C@H](O[C@H]3CC[C@@]4(C)[C@@H](CC[C@]5(C)[C@@H]4CC=C4[C@@H]6CC(C)(C)CC[C@]6(C(=O)O[C@@H]6O[C@H](CO[C@@H]7O[C@H](CO)[C@@H](O)[C@H](O)[C@H]7O)[C@@H](O)[C@H](O)[C@H]6O)CC[C@]45C)[C@]3(C)CO)OC[C@H](O)[C@@H]2O)[C@H](O)[C@H](O[C@@H]2O[C@H](CO)[C@@H](O)[C@H](O)[C@H]2O)[C@H]1O [Macranthoidin A] | -0.155 | 0.0324
